# The source made the active and inactive calls. Rule for the calls: active = hit-call score of the fitted dose curve at least 0.9, where 1 is the maximum; inactive = score below 0.9.
# What was measured:
# [1] = biological target: Transcription factor E2F1 (Homo sapiens) (UniProt Q01094); experiment: ATG_E2F_CIS: Attagene CIS-FACTORIAL HepG2 Assay for human E2F Transcription Factor 1 (AID 2282935); conditions: HepG2 Attagene cis-reporter, E2F reporter RNA transcripts; actives raise or lower the signal
# In short: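 Gain or loss of reporter transcript, fitted against DMSO, reflects E2F1-driven transcription. Transiently transfected HepG2 dosed 24 h before RNA isolation. Quantified by fluorescent RT-PCR products separated by capillary electrophoresis.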
# [2] = ATG_E_Box_CIS: Attagene CIS-FACTORIAL HepG2 Assay for human Enhancer Box (E-box) (AID 2282936); conditions: HepG2 E-box cis-reporter transcription, actives raise or lower the signal
# In short: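 E-box-driven reporter transcripts measured in transiently transfected HepG2 after 24 h exposure: RNA reverse-transcribed, PCR-amplified, fluorescently labelled, digested and resolved by capillary electrophoresis. Gain or loss relative to DMSO.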
# [3] = ATG_M_61_CIS: Attagene CIS-FACTORIAL HepG2 Assay for M61 Transcription Factor (Internal Marker) (AID 2282937); conditions: HepG2 Attagene CIS-FACTORIAL M61 internal marker reporter; actives raise or lower the signal
# In short: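 Readout is reporter mRNA by RT-PCR, fluorescent primer extension and capillary electrophoresis, with gain or loss fitted relative to DMSO. Transfected HepG2 cells carrying endogenous-TF-driven cis reporters were exposed to chemicals for 24 hours.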
# [4] = ATG_M_19_CIS: Attagene CIS-FACTORIAL HepG2 Assay for M19 Transcription Factor (Internal Marker) (AID 2282939); conditions: HepG2 Attagene CIS-FACTORIAL M19 internal marker reporter; actives raise or lower the signal
# In short: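 Following a 24 h exposure, RNA from transfected HepG2 cells was reverse-transcribed, PCR-amplified with reporter-specific primers, end-labelled with 6-FAM and HpaI-digested before capillary separation. Values represent gain or loss versus DMSO.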
# [5] = ATG_ERE_CIS: Attagene CIS-FACTORIAL HepG2 Assay for Estrogen Response Element (ERE) (AID 2282940); conditions: HepG2 ERE cis-reporter, Attagene RNA transcript; actives raise or lower the signal
# In short: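 HepG2, transient cis-reporter units, 24 h exposure. RNA isolated, oligo(dT) RT, reporter-specific PCR, FAM extension, HpaI cut, CE detection. Gain/loss-of-signal vs DMSO.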
# [6] = ATG_Ets_CIS: Attagene CIS-FACTORIAL HepG2 Assay for human Erythroblast Transformation Specific (ETS) (AID 2282941); conditions: HepG2 ETS cis-reporter transcription, actives raise or lower the signal
# In short: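 Multiplexed reporter transcript profiling: HepG2, 24 h treatment, total RNA to cDNA, PCR, 6-FAM labelling, HpaI cut, capillary electrophoresis. Gain- or loss-of-signal fitted against DMSO.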
# [7] = biological target: Hepatocyte nuclear factor 3-beta (Homo sapiens) (UniProt Q9Y261); experiment: ATG_FoxA2_CIS: Attagene CIS-FACTORIAL HepG2 Assay for human Forkhead box A2 (FOXA2) (AID 2282942); conditions: HepG2 cis-reporter transcription factor activity, 24 h; actives raise or lower the signal
# In short: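 Endogenous transcription factor activity is captured via cis-element-driven reporter transcripts in transfected HepG2. Total RNA taken at 24 h post-dosing; labelled RT-PCR products resolved by capillary electrophoresis. Gain or loss fitted versus DMSO.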
# [8] = ATG_FoxO_CIS: Attagene CIS-FACTORIAL HepG2 Assay for human Forkhead box O (FoxO) (AID 2282943); conditions: HepG2 Attagene cis-reporter, FoxO element, mRNA; actives raise or lower the signal
# In short: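 HepG2, transient MRTU transfection (cis element, endogenous TFs). Dose 24 h. TriZol RNA → oligo(dT) RT → PCR → 6-FAM primer extension → HpaI cut → CE. Gain/loss vs DMSO.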
# [9] = ATG_GATA_CIS: Attagene CIS-FACTORIAL HepG2 Assay for human GATA Binding Protein (AID 2282944); conditions: HepG2 GATA cis-element reporter, Attagene multiplex mRNA; actives raise or lower the signal
# In short: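 DMSO serves as negative control and baseline for bidirectional fitting of reporter mRNA changes. HepG2 cells bearing transiently transfected cis-promoter reporters were exposed 24 h; transcripts detected via RT-PCR and capillary electrophoresis.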
# Hepatocyte nuclear factor 3-beta (Homo sapiens), sequence (Q9Y261 whole entry, looked up): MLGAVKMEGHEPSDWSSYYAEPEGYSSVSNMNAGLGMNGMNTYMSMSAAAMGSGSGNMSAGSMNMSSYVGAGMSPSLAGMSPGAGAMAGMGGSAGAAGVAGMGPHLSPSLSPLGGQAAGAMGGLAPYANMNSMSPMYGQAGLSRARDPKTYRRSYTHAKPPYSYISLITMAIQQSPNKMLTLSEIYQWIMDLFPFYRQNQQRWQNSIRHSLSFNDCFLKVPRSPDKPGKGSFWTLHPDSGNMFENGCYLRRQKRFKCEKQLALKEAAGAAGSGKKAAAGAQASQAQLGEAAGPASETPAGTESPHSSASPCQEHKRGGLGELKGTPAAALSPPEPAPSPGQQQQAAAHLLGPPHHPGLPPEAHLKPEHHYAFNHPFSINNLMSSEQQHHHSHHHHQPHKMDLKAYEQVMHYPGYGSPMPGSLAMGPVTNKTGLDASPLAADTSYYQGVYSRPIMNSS
# Transcription factor E2F1 (Homo sapiens), sequence (Q01094 whole entry, looked up): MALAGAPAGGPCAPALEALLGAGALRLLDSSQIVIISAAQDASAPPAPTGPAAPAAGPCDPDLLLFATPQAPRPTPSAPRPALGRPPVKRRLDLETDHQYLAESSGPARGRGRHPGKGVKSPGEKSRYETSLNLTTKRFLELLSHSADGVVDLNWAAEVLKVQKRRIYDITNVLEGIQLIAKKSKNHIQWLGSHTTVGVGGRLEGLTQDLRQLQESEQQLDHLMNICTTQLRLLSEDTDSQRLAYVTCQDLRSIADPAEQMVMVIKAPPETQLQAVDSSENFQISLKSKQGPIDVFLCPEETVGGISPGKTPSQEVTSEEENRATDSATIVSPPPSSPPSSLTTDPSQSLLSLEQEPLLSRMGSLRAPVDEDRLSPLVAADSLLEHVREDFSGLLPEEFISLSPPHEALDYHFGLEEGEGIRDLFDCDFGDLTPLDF
Structure (SMILES),outcome [1],outcome [2],outcome [3],outcome [4],outcome [5],outcome [6],outcome [7],outcome [8],outcome [9],AC50 [2],AC50 [5]
FC(F)(F)C(F)(F)C(F)(F)N(C(F)(F)C(F)(F)C(F)(F)F)C(F)(F)C(F)(F)C(F)(F)F,inactive,inactive,inactive,inactive,inactive,inactive,inactive,inactive,inactive,,
c1ccc(B(c2ccccc2)c2ccccc2)cc1,inactive,,inactive,inactive,,inactive,inactive,inactive,inactive,160 µM (active),9.96 µM (active)
C#C[C@]1(O)CC[C@H]2[C@@H]3CCc4cc(OC)ccc4[C@H]3CC[C@@]21C,inactive,inactive,inactive,inactive,,inactive,inactive,inactive,inactive,,0.00935 µM (active)
CC(C)OC(=O)c1ccccc1C(=O)OC(C)C,inactive,inactive,inactive,inactive,,inactive,inactive,inactive,inactive,,27.7 µM (active)
c1ccc(-c2ccccc2-c2ccccc2)cc1,inactive,inactive,inactive,inactive,,inactive,inactive,inactive,inactive,,
CC(C)(C)c1ccc(OC2CCCCC2O)cc1 (centres undefined),inactive,inactive,inactive,inactive,,inactive,inactive,inactive,inactive,,
O=S(=O)(O)C(F)(F)C(F)(F)C(F)(F)C(F)(F)C(F)(F)C(F)(F)C(F)(F)F,inactive,inactive,inactive,inactive,,inactive,inactive,inactive,inactive,,
CCCCNc1ccccc1,inactive,inactive,inactive,inactive,inactive,inactive,inactive,inactive,inactive,,

# From PubChem BioAssay (EPA / NIEHS)
